Laboratory results published in PubChem BioAssay AID743449 (Broad Institute, 2014).
“And” between values parts separate entries of the source, which are not always exact repeats. Equal entries are not always repeated. Among all 9,900 compounds or so, about 90 (0.9%) were called active. Inconclusive results (about 2%) are left out.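 The calls were made as follows: active = mean normalized replicate activity at least 50 and at least half of replicates each reaching 50; inconclusive = only one of the two criteria met; inactive = neither criterion met.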 For the sample, actives were picked, then their nearest neighbours and some compounds at random.

Experiment: reduction of CTGF mRNA in DLD1 cells – DLD1 colon cancer cells, RT-qPCR, single point, primary screen (AID 743449);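 also: 0% = neutral control wells and 100% = dasatinib control wells; higher means stronger suppression of CTGF expression like dasatinib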
Conditions: 24 h, at 12.5 µM, stronger effect = higher value
In the case of `O=C(c1cnccn1)N1C[C@@H]2N[C@H](C1)C2c1ccc(/C=C/c2ccccc2)cc1` (some centres undefined), the inhibition is reported as -30.1% (inactive) and 19.5% (inactive).
In the case of `C[C@H](O)C#Cc1ccc([C@@H]2[C@@H](CO)N3CCCCN(C(=O)c4ccc5c(c4)OCO5)C[C@H]23)cc1`, the inhibition is reported as -21.5% (inactive).
In the case of `CC(C)NC(=O)N[C@@H]1CC[C@@H](CC(=O)NCCCN(C)C)O[C@H]1CO`, the inhibition is reported as 1.3% (inactive).
In the case of `C[C@@H]1CN([C@@H](C)CO)C(=O)c2ccccc2-c2ccccc2CO[C@H]1CN(C)C(=O)Nc1ccc(-c2ccccc2)cc1`, the inhibition is reported as 73.6% (active).
With `CC(C)c1cccc(NC(=O)C[C@H]2CC[C@H]3[C@@H](COc4ccc(NC(=O)NCc5ccccc5)cc4C(=O)N3C)O2)c1` the inhibition was 22.2% (inactive).
For `CC(C)[C@H]1CC=CC[C@@H](C)Oc2ccccc2C(=O)N(C)[C@H](C(C)C)C(=O)N1` (mixture of isomers), the inhibition was 34.9% (inactive).
For `CO[C@@H]1CN(C)C(=O)c2ccc(NC(=O)c3nc4ccccc4s3)cc2OC[C@@H](C)N(Cc2cccnc2)C[C@H]1C`, the inhibition was 68.4% (active).
In the case of `C[C@@H]1CCCCO[C@@H](CN(C)CC2CCCCC2)[C@@H](C)CN([C@@H](C)CO)C(=O)c2cc(NS(C)(=O)=O)ccc2O1`, the inhibition is reported as 2.58% (inactive).
In the case of `C[C@@H]1CN([C@H](C)CO)C(=O)c2ccccc2-c2ccccc2CO[C@@H]1CN(C)Cc1cccc2c1OCCCO2`, the inhibition is reported as 59.4% (active).
With `COc1ccccc1S(=O)(=O)N1CC[C@@H]2[C@H]1c1cc(-c3cccc(C#N)c3)ccc1N(C)[C@H]2CO` the inhibition was 62.1% (active).
With `O=C(C[C@H]1CC[C@H]2[C@@H](COC[C@@H](O)CN2C(=O)Nc2ccccc2)O1)NCc1ccccc1F` the inhibition was 8.8% (inactive).
For `O=C(C[C@@H]1CC[C@@H]2[C@H](COC[C@H](O)CN2C(=O)c2ccc(F)cc2)O1)N1CCCCC1`, the inhibition was 4.67% (inactive).
For `C[C@@H]1CCCCO[C@@H](CN(C)C(=O)Nc2ccccc2)[C@H](C)CN([C@@H](C)CO)C(=O)c2cc(NC(=O)Nc3ccccc3)ccc2O1`, the inhibition was 16.9% (inactive).
With `COc1ccc(S(=O)(=O)N(C)C[C@@H]2Oc3c(NC(=O)c4nc5ccccc5s4)cccc3C(=O)N([C@@H](C)CO)C[C@@H]2C)cc1` the inhibition was 34.9% (inactive).
With `CC(C)(C)[S@](=O)N1Cc2cc(C(=O)NCCN3CCCC3)nc(-c3cccc(-c4ccc(C#N)cc4)c3)c2[C@@H]1CCO` the inhibition was 29.4% (inactive).
With `COc1ccc(-c2ccc([C@@H]3[C@@H](CO)N4C(=O)CN(C(=O)Cc5ccccn5)C[C@@H]34)cc2)cc1` the inhibition was 16.8% (inactive).
With `O=C(Nc1ccc2c(c1)[C@@H]1C[C@H](CC(=O)N3CCc4ccccc4C3)O[C@@H](CO)[C@@H]1O2)c1ccc2c(c1)OCO2` the inhibition was -4.94% (inactive).
In the case of `COc1ccc(S(=O)(=O)Nc2ccc3c(c2)C(=O)N([C@H](C)CO)C[C@H](C)[C@@H](CN(C)S(=O)(=O)c2ccc(Cl)cc2)OCCCC[C@H](C)O3)cc1`, the inhibition is reported as -8.83% (inactive).
For `Cc1ccccc1-c1ccc([C@H]2[C@@H](CO)N3CCCCN(S(=O)(=O)Cc4ccccc4)C[C@@H]23)cc1`, the inhibition was 66% (active).
With `C[C@@H]1CC=CC[C@@H](c2cccc(Cl)c2)NC(=O)[C@@H](Cc2ccccc2)N(C)C(=O)c2ccccc2O1` (mixture of isomers) the inhibition was 67.5% (active).
In the case of `O=C(C[C@H]1C[C@@H]2c3cc(NC(=O)C4CCOCC4)ccc3O[C@@H]2[C@@H](CO)O1)NCCN1CCCCC1`, the inhibition is reported as 23.7% (inactive).
With `CN1C(=O)c2cc(NS(=O)(=O)c3ccccc3F)ccc2OC[C@@H]2O[C@@H](CC(=O)NC3Cc4ccccc4C3)CC[C@@H]21` the inhibition was 108% (active).
In the case of `NCC[C@H]1CC[C@@H](NC(=O)NC2CCCCC2)[C@H](CO)O1`, the inhibition is reported as 53% (active).
For `O=C(CN1CCOCC1)N1CC(=O)N2[C@H](C1)[C@@H](c1ccc(-c3cccc(F)c3)cc1)[C@@H]2CO`, the inhibition was 10.6% (inactive).
For `COc1cccc(S(=O)(=O)N[C@H]2CC[C@H](CC(=O)NC3Cc4ccccc4C3)O[C@H]2CO)c1`, the inhibition was 3.79% (inactive).
In the case of `COCC(=O)NC[C@@H]1[C@@H](c2ccccc2)[C@H](CO)N1C(=O)c1ccccc1`, the inhibition is reported as 19.2% (inactive).
With `CO[C@H](CN(C)S(=O)(=O)c1ccc(C)cc1)[C@H](C)CN([C@H](C)CO)S(=O)(=O)c1cccc(Cl)c1` the inhibition was 16.6% (inactive).
In the case of `C[C@H]1CN([C@@H](C)CO)C(=O)Cc2cc(NC(=O)C3CCCCC3)ccc2O[C@H]1CN(C)Cc1ccc(Cl)c(Cl)c1`, the inhibition is reported as 35.6% (inactive).
With `O=C(C1CCOCC1)N1CC2(C1)[C@H](c1ccccc1)[C@@H](CO)N2C(=O)CC1CC1` the inhibition was -35.8% (inactive).
In the case of `Cc1cccc(-c2ccc([C@H]3[C@@H](CO)N4CCCCN(S(=O)(=O)c5ccccc5F)C[C@@H]34)cc2)c1`, the inhibition is reported as -8.63% (inactive).
For `C[C@@H]1CN([C@@H](C)CO)C(=O)c2ccccc2-c2ccccc2CO[C@@H]1CN(C)Cc1ccc(Oc2ccccc2)cc1`, the inhibition was 44.4% (inactive).
In the case of `COCC(=O)N1CC[C@@H]2[C@H]1c1cc(C#Cc3ccc(F)cc3)ccc1N[C@@H]2CO`, the inhibition is reported as 22.4% (inactive).
With `COc1ccc([C@@H]2C/C=C\C[C@@H](c3ccc4c(c3)OCO4)NC(=O)[C@H](c3ccccc3)CC(=O)N2)c(OC)c1` the inhibition was 31% (inactive).
For `C[C@H]1CC=CC[C@H](c2ccc(F)cc2)NC(=O)[C@H](Cc2ccccc2)N(C)C(=O)c2ccccc2O1` (mixture of isomers), the inhibition was -3.91% (inactive).
With `CCNC(=O)C[C@H]1CC[C@@H]2[C@H](COC[C@H](O)CN2C(=O)C2CCCC2)O1` the inhibition was -1.66% (inactive).
In the case of `COC(=O)C[C@H]1CC[C@@H](N)[C@@H](CO)O1`, the inhibition is reported as 15.9% (inactive).
In the case of `Cc1ccccc1-c1ccc([C@@H]2[C@H](CO)N3CCCCN(S(=O)(=O)Cc4ccccc4)C[C@@H]23)cc1`, the inhibition is reported as 26% (inactive).
For `CO[C@@H]1CC[C@H]2CCOc3ccc(C#N)cc3C(=O)N(C)C[C@@H](c3ccccc3)CC(=O)N(C)C[C@@H]1O2`, the inhibition was -20.2% (inactive).
With `CCCC(=O)Nc1ccc2c(c1)C(=O)N(C)[C@H]1CC[C@@H](CC(=O)N3CCCCC3)O[C@@H]1CO2` the inhibition was -2.53% (inactive).
With `C[C@H](CO)N1C[C@H](C)[C@@H](CN(C)C(=O)Nc2ccccc2)OCCCC[C@H](C)Oc2ccc(NC(=O)Nc3ccccc3)cc2C1=O` the inhibition was 20% (inactive).
With `CCCN1C[C@H](C)[C@H](OC)CN(C)C(=O)c2cc(NC(=O)Nc3cccc(F)c3)ccc2OC[C@@H]1C` the inhibition was 6.58% (inactive).
For `CC(C)(C)[S@](=O)N1Cc2cc(C(=O)NCCc3ccncc3)nc(-c3cccc(-c4cccc(C#N)c4)c3)c2[C@@H]1CCO`, the inhibition was 79.3% (active).
With `Cc1ccc(S(=O)(=O)Nc2ccc3c(c2)C(=O)N([C@H](C)CO)C[C@@H](C)[C@H](CN(C)S(=O)(=O)c2cccs2)OCCCC[C@@H](C)O3)cc1` the inhibition was 57.5% (active).
For `COCC(=O)N1[C@H](CO)[C@@H](c2ccccc2)C12CN(C(=O)c1ccccc1)C2`, the inhibition was -0.941% (inactive).
For `CC(=O)N1CC2(C1)[C@H](c1ccccc1)[C@H](CO)N2C(=O)c1cnccn1`, the inhibition was -10.2% (inactive).
With `C[C@H]1CN([C@@H](C)CO)C(=O)c2cccc(NC(=O)c3nc4ccccc4s3)c2O[C@@H]1CN(C)C(=O)Nc1ccc2c(c1)OCO2` the inhibition was 78.9% (active).
With `COc1cccc(C#Cc2ccc3c(c2)O[C@H](CN(C)C(=O)CN2CCOCC2)[C@H](C)CN([C@@H](C)CO)S3(=O)=O)c1` the inhibition was 22.3% (inactive).
With `CC(=O)N1CCCCN2[C@@H](CO)[C@@H](c3ccc(-c4ccccc4)cc3)[C@@H]2C1` the inhibition was -12.5% (inactive).
With `COc1cccc(C#Cc2ccc3c(c2)O[C@@H](CN(C)C(=O)CN2CCOCC2)[C@@H](C)CN([C@H](C)CO)S3(=O)=O)c1` the inhibition was 8.35% (inactive).
For `COc1ccccc1C(=O)Nc1ccc2c(c1)C(=O)N(C)C[C@H](OC)[C@H](C)CN(C(C)=O)[C@H](C)CO2`, the inhibition was -22.7% (inactive).
In the case of `COc1ccc2c3c(n(C)c2c1)[C@H](CO)N(C)CC31CCN(C(=O)NC(C)C)CC1`, the inhibition is reported as 18.6% (inactive).
In the case of `CCS(=O)(=O)Nc1ccc2c(c1)C(=O)N(C)[C@@H]1CC[C@H](CC(=O)N3CCN(C)CC3)O[C@H]1CO2`, the inhibition is reported as 0.381% (inactive).
For `CN1C(=O)c2cc(NS(=O)(=O)c3ccccc3F)ccc2OC[C@@H]2O[C@H](CC(=O)NC3Cc4ccccc4C3)CC[C@@H]21`, the inhibition was -9.49% (inactive).
For `COc1ccc(NC(=O)N2CCCCN3[C@H](CO)[C@H](c4ccc(-c5ccccc5F)cc4)[C@H]3C2)cc1`, the inhibition was -50.7% (inactive).
With `CNC[C@H]1OCc2ccccc2-c2ccccc2C(=O)N([C@H](C)CO)C[C@H]1C` the inhibition was -6.87% (inactive).
In the case of `COc1ccccc1-c1ccc2c(c1)[C@H]1[C@H](CCN1S(=O)(=O)c1ccc(C)cc1)[C@@H](CO)N2`, the inhibition is reported as 17.3% (inactive).
With `C[C@@H]1CN([C@H](C)CO)C(=O)c2ccccc2-c2ccccc2CO[C@@H]1CN(C)Cc1cccnc1` the inhibition was -8.82% (inactive).
With `CCCNC(=O)N1[C@@H](C#N)[C@@H](c2ccc(C#Cc3cccc(F)c3)cc2)[C@@H]1CO` the inhibition was 40.6% (inactive).
With `C[C@@H]1CN([C@H](C)CO)C(=O)c2ccccc2-c2ccccc2CO[C@@H]1CN(C)Cc1ccc(Oc2ccccc2)cc1` the inhibition was 83.9% (active).
In the case of `Cc1ccc(S(=O)(=O)N[C@H]2C=C[C@H](CC(=O)NCc3ccc(Cl)c(Cl)c3)O[C@@H]2CO)cc1`, the inhibition is reported as -5.24% (inactive).
For `COc1ccccc1C#Cc1ccc([C@@H]2[C@H]3CN(C(=O)C4CCC4)CCCCN3[C@H]2CO)cc1`, the inhibition was 14.7% (inactive).
For `COc1ccc(S(=O)(=O)Nc2ccc3c(c2)C(=O)N([C@H](C)CO)C[C@H](C)[C@H](CN(C)S(=O)(=O)c2ccc(Cl)cc2)OCCCC[C@@H](C)O3)cc1`, the inhibition was -2.26% (inactive).
With `CCS(=O)(=O)Nc1ccc2c(c1)C(=O)N(C)C[C@H](OC)[C@H](C)CN(C(=O)c1ccc3c(c1)OCO3)[C@@H](C)CO2` the inhibition was -9.16% (inactive).
In the case of `CO[C@@H](CN(C)S(=O)(=O)c1ccc(F)cc1)[C@H](C)CN(Cc1ccccc1Cl)[C@H](C)CO`, the inhibition is reported as -18% (inactive).
